According to PubChem BioAssay (Tox21):
“And” between values parts separate entries of the source, which are not always exact repeats. Equal entries are not always repeated. Results filed as inconclusive are left out. A call without a number means that no potency is given here. More than one record can exist for a structure, and the calls need not agree. The source made the active and inactive calls. Calls come from the whole dose curve; as a rule, active = well fitted inhibition curve with a large enough effect in the repeat runs; inconclusive = weak or mixed curves; inactive = no such curve, though single readings can be large or run the other way.

target: Cytochrome P450 3A4 (Homo sapiens) (UniProt P08684); test: Cytochrome P450 Family 3 Subfamily A Member 4 (CYP3A4) small molecule antagonists: luciferase reporter qHTS assay (AID 1671201); conditions: P450-Glo CYP3A4 enzyme, luciferin luminescence, 1 h; series mostly up to 115 µM; activity change, negative = inhibition: at the top concentration; note: nearly all actives have a fitted effect of over 50% in size
Sequence (P08684 whole entry, looked up): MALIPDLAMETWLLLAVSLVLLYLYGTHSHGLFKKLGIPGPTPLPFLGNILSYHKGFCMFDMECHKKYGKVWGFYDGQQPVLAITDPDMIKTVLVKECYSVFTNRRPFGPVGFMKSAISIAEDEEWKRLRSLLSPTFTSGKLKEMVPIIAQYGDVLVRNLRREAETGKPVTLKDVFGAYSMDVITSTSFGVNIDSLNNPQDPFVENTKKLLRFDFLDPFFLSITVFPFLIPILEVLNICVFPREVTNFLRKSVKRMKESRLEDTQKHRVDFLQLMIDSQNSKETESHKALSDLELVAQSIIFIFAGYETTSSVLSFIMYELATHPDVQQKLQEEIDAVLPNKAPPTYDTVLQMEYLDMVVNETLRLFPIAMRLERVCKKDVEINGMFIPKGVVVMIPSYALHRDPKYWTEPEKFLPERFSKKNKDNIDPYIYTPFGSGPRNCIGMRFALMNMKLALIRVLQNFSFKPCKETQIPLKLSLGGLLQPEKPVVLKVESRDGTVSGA
Source text: National Center for Advancing Translational Sciences [NCATS]
U.S. Environmental Protection Agency [EPA]
National Institutes of Environmental Health Sciences [NIEHS]
National Toxicology Program [NTP]
U.S. Food and Drug Administration [FDA]
Cytochrome P450 (CYP) enzymes are membrane-bound hemeproteins that play a key role in metabolism of drugs and xenobiotics. Evaluation of the effect of chemicals on CYP isozymes is useful to minimize the adverse drug reactions and toxicities in drug development process. Tox21 chemicals were tested for their effect on CYP enzyme activities by using P450-Glo (TM) screening systems (Promega Corporation, Madison, WI). These systems provide a luminescent method containing proluciferin substrates and are converted to luciferin products by CYP isozymes. The luciferin products formed are detected with a luciferin detection reagent, and the amount of light produced is proportional to CYP activity. P450-Glo (TM) CYP3A4 screening system (Catalog. No. V9910) was used to detect the compounds that interfere in CYP3A4 activity. The positive control compound used for CYP3A4 assay is ketoconazole (Sigma-Aldrich, St. Louis, MO).
Tox21 Assay Protocol Summary:
Two ul of enzyme-substrate mix was dispensed into medium binding white/solid 1536-well plates (Greiner Bio-One North America Inc., Monroe, NC) using a BioRaptr Flying Reagent Dispenser (FRD, Beckman Coulter, Brea, CA). Compounds dissolved in DMSO and positive control (ketoconazole) were transferred to the assay plates at 23 nl using a Pintool station (Wako, San Diego, CA). The assay plates were incubated at room temperature for 10 min. Then 2 ul of NADPH regeneration solution was added to each well of the assay plates using an FRD and incubated at room temperature for 1 h. The reaction was stopped by adding 4 ul of detection reagent using an FRD and after 20 min incubation at room temperature the luminescence signal was measured using a ViewLux plate reader (Perkin Elmer, Shelton, CT). Data were expressed as relative luminescence units.
Potency is the fitted concentration of half-maximal effect.

SMILES	activity change, negative = inhibition	Potency
CC1(C)C(C(=O)OC(C#N)c2cccc(Oc3ccccc3)c2)C1(C)C (stereo not given)	-1.79% (inactive)	
ClCC(Cl)CCl		inactive
COc1ccc(C=O)cc1OC	-10.7% (inactive)	
O=[N+]([O-])c1ccc(Cl)c([N+](=O)[O-])c1		inactive
CC(C)COC(=O)c1ccccc1C(=O)OCC(C)C		inactive
Clc1ccccc1-c1nnc(-c2ccccc2Cl)nn1		inactive
CNC(=O)Oc1cccc2c1OC(C)(C)C2		inactive
Cc1ccc(N=CN(C)C=Nc2ccc(C)cc2C)c(C)c1		inactive
CCCCOC(=O)COC(=O)c1ccccc1C(=O)OCCCC		22.3 µM (active) and 35.6 µM (active)
CCNCC		inactive
CC(O)CN(CC(C)O)CC(C)O (stereo not given)		inactive
OCCOCCO		inactive
CCN(CC)C(=O)C(C)Oc1cccc2ccccc12 (stereo not given)		6.33 µM (active)
Cn1c(-c2ccccc2)cc(-c2ccccc2)[n+]1C		inactive
CCCCCCCC[N+](C)(CCCCCCCC)CCCCCCCC		1 µM (active) and 449 nM (active) and 6.33 µM (active)
CC1CC(=O)O1 (stereo not given)		inactive
O=NN(c1ccccc1)c1ccccc1		inactive
CCCCCCCCCCCCCl		31.3 µM (active) and inactive
Brc1ccc(Br)cc1		inactive
CCOS(=O)(=O)OCC	1.09% (inactive)	

SMILES	activity change, negative = inhibition	Potency
Cc1ccc([N+](=O)[O-])cc1		inactive
Cc1cccc(N=Nc2ccc(N(C)C)cc2)c1		inactive
Nc1ccc2ccccc2c1		19.3 µM (active) and 17.8 µM (active)
N#CC(c1ccccc1)c1ccccc1		inactive
C=C(C)C#N		inactive
C[N+](C)(C)CC(=O)O		inactive
O=NN1CCOCC1		inactive
N#CCCCCC#N		inactive
CCOP(=S)(OCC)OP(=S)(OCC)OCC		32.6 µM (active) and 39.9 µM (active)
Clc1ccc(C(Cl)(Cl)Cl)cc1		inactive
O=[N+]([O-])c1ccc(Nc2ccccc2)cc1	-8.83% (inactive)	
C[N+](C)(C)C		inactive
CC1(C)Cc2cccc(O)c2O1		inactive
C[C@]12CCC(=O)C=C1CC[C@@H]1[C@@H]2CC[C@@]2(C)[C@H]1CC[C@]2(C)O		inactive
CCCCCCCCCC(CC)c1ccc(S(=O)(=O)O)cc1 (stereo not given)		inactive
CCC/C=N/O		inactive
CC1=C(C(=O)Nc2ccccc2)SCCO1		inactive
CCCCOCCOC(C)=O		inactive
CC(C)CON=O		inactive
CC(C)(c1ccc(OCC2CO2)cc1)c1ccc(OCC2CO2)cc1 (stereo not given)		inactive
